# Records with an inconclusive call do not appear. The source made the active and inactive calls. How the source made its calls: active means hit-call score of the fitted dose curve at least 0.9, where 1 is the maximum; inconclusive means response in the unintended direction; inactive means score below 0.9.
# Experiment: ATG_M_06_TRANS: Attagene TRANS-FACTORIAL HepG2 Assay for M06 Transcription Factor (Internal Marker) (AID 2282983)
# Conditions: HepG2 Attagene TRANS M06 internal marker reporter
# Method: ATG_TRANS is a cell-based, multiplexed-readout assay that uses HepG2, a human liver cell line, with measurements taken at 24 hours after chemical dosing in a 24-well plate.ATG_M_06_TRANS is one of 30 assay component(s) measured or calculated from the ATG_TRANS assay. It is designed to make measurements of mRNA induction, a form of inducible reporter, as detected with fluorescence intensity signals by Reverse transcription polymerase chain reaction (RT-PCR) and Capillary electrophoresis technology.Data from the assay component ATG_M_06_TRANS was analyzed into 1 assay endpoint. This assay endpoint, ATG_M_06_TRANS, was analyzed in the positive analysis fitting direction relative to DMSO as the negative control and baseline of activity. Using a type of inducible reporter, measures of mRNA for gain-of-signal activity can be used to understand the background control at the transcription factor-level as they relate to the gene . Furthermore, this assay endpoint can be referred to as a secondary readout, because this assay has produced multiple assay endpoints where this one serves a background control function. To generalize the intended target to other relatable targets, this assay endpoint is annotated to the background measurement intended target family, where the subfamily is internal marker.
# Human liver HepG2 cells are transiently transfected with multiple reporter transcription units (MRTUs) in 6-well plates using FuGene 6 reagent (Roche; 3 ml FuGene/1 mg DNA). The MRTU constructs are regulated by a cis-regulating element (promoter). […] A major difference between the CIS and TRANS system is that in CIS activities of endogenous TFs are measured, whereas the TRANS assay evaluates changes in activities of exogenous, chimeric NR-Gal4 proteins. […] At the end of 24 hour incubation, total RNA was isolated using TriZol reagent (Invitrogen). The isolated RNA is then reverse-transcribed using oligo(dT) primer and Mo-MLV reverse transcriptase (Invitrogen) with DNAse I (Ambion) treatment for 30 min. The one-tenth of the produced cDNA was amplified by PCR using Taq DNA polymerase (Invitrogen) and two reporter sequence-specific primers. The PCR products were fluorescently labeled by primer extension with 6-arboxyfluorescein (6-FAM) 5'-labeled reporter sequence-specific primer (2 min at 95 C, 20 s at 68 C and 10 min at 72 C) and these products were digested with 5U of HpaI (New England Biolabs) for 2h at 37 C. The fragments were purified using Qiaquick PCR columns (Qiagen), analyzed on an ABI 3130xL genetic analyzer (Applied Biosystems) with peak positions identified by using a set of X-rhodamine (ROX)-labeled MapMarker1000 molecular weight standards (BioVentures). The raw capillary electrophoresis data was processed using Attagraph software (Attagene).
row,SMILES,outcome
1,ClCCCCl,inactive
2,Cc1cc(Cl)ccc1OC(C)C(=O)O (stereo not given),inactive
3,CCCCC(CC)COC(=O)Cl (stereo not given),inactive
4,N#CS,inactive
5,O=C1C[C@@H]2OCC=C3CN4CC[C@]56c7ccccc7N1[C@H]5[C@H]2[C@H]3C[C@H]46,inactive
6,Clc1ccc(C(Cl)(Cl)Cl)cn1,inactive
7,O=[N+]([O-])c1cc([As](=O)(O)O)ccc1O,inactive
8,O=S(=O)(F)C(F)(F)C(F)(F)C(F)(F)C(F)(F)F,inactive
9,Oc1c(Cl)cc(Cl)cc1Cl,inactive
10,Nc1cccnc1,inactive
11,O=C(O)COc1cc(Cl)c(Cl)cc1Cl,inactive
12,N#Cc1ccncc1,inactive
13,CCC[N+](CCC)(CCC)CCC,inactive
14,FC(F)OCC(F)(F)C(F)(F)F,inactive
15,Cc1ccc2nc3sc(=O)sc3nc2c1,inactive
16,O=C(NC(=O)c1c(F)cccc1F)Nc1cc(Cl)c(OC(F)(F)C(F)C(F)(F)F)cc1Cl (stereo not given),inactive
17,CNC(=O)N(C)c1nc2ccccc2s1,inactive
18,COC(=O)c1cc(Oc2ccc(Cl)cc2Cl)ccc1[N+](=O)[O-],inactive
19,OCCN(CCO)CCO,inactive
20,Oc1c(Br)cc(Br)cc1Br,inactive

row,SMILES,outcome
1,COCCl,inactive
2,CC1(C)[C@H](/C=C2\CCSC2=O)[C@@H]1C(=O)OCc1coc(Cc2ccccc2)c1,inactive
3,CCOCn1c(-c2ccc(Cl)cc2)c(C#N)c(Br)c1C(F)(F)F,inactive
4,CC1(C)COP(Oc2ccccc2)OC1,inactive
5,CC(C)[C@@H](Nc1ccc(C(F)(F)F)cc1Cl)C(=O)OC(C#N)c1cccc(Oc2ccccc2)c1 (stereo not given in full),inactive
6,CC(C)(c1ccccc1)c1cc(-n2nc3ccccc3n2)c(O)c(C(C)(C)c2ccccc2)c1,inactive
7,CN(C)c1ccc(N=O)cc1,inactive
8,O=C(Cc1ccccc1)OCCc1ccccc1,inactive
9,C#CCO,inactive
10,CC(C)CC(C)(c1ccc(O)cc1)c1ccc(O)cc1,inactive
11,Oc1ccc(Cc2ccc(O)cc2)cc1,inactive
12,O=S1(=O)OC(c2cc(Br)c(O)c(Br)c2)(c2cc(Br)c(O)c(Br)c2)c2ccccc21,inactive
13,CCCCC(CC)C(=O)Cl (stereo not given),inactive
14,[Cl][Sn]([c]1ccccc1)([c]1ccccc1)[c]1ccccc1,inactive
15,N#Cc1ccccc1Cl,inactive
16,CN(N=O)c1ccc([N+](=O)[O-])cc1,inactive
17,COP(=S)(OC)Oc1cc(Cl)c(I)cc1Cl,inactive
18,CCOc1cc(C=O)ccc1O,inactive
19,Cc1cc(Cl)ccc1OCCCC(=O)O,inactive
20,C=CC(Cl)CCl (stereo not given),inactive

# From PubChem BioAssay (EPA / NIEHS)
